The target in assay [1] is Estrogen receptor beta (Homo sapiens) (UniProt Q92731). Briefly: qHTS assay to identify small molecule antagonists of the estrogen receptor beta (ER-beta) signaling pathway (AID 1259378; active means well fitted inhibition curve with a large enough effect in the signal ratio in the repeat runs, not every such curve was filed as active; the % refers to the signal ratio). The essentials: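 ER-beta-UAS-bla HEK293T cells in 2% charcoal-stripped FBS medium treated with compound plus 1nM final 17-beta-estradiol for 16 hr at 37C. Beta-lactamase reporter read by FRET substrate fluorescence after 2 hours at room temperature.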
Sequence of Estrogen receptor beta (Homo sapiens) (Q92731 whole entry, looked up): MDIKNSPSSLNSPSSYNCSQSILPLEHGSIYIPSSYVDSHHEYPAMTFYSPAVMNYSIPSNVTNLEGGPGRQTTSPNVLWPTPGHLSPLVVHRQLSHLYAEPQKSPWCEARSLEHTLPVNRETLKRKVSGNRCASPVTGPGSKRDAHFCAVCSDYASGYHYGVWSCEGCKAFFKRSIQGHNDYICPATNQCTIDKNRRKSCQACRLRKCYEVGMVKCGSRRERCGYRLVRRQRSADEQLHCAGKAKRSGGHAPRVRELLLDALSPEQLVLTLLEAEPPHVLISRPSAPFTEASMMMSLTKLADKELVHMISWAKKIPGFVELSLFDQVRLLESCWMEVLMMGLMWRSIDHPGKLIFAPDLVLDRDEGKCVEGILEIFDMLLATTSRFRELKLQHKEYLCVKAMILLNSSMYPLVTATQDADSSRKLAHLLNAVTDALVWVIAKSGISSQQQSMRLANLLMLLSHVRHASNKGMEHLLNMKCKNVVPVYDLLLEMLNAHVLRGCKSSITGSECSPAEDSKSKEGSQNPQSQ
Background: In qHTS, concentration-response curves come from the screen itself.

Assay [2] is described as follows: qHTS assay to identify small molecule agonists of the androgen receptor (AR) signaling pathway in the presence of an antagonist - cell viability counter screen (AID 1259379). Further: nearly all actives have a fitted effect of over 25% in size. Further: potency means the concentration at half of the fitted maximal effect. The essentials:
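A CellTiter-Fluor read-out measured viability of MDA-kb2 reporter cells (MMTV promoter with AR and GR response elements). Treatment: nilutamide 3.0uM final with compounds at 15 concentrations, 16 hr, 37C, 0% CO2.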

The nature of assay [3]: qHTS assay to identify small molecule agonists of the estrogen receptor beta (ER-beta) signaling pathway - cell viability counter screen (AID 1259380). Further: nearly all actives have a fitted effect of over 30% in size. Further: potency means the concentration at half of the fitted maximal effect. The essentials: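 Cells used were ER-beta-UAS-bla HEK293T in medium with 2% charcoal-stripped FBS. They were treated for 16 hr at 37C. Viability came from CellTiter-Glo luminescence.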
In assay [4] the target is Androgen receptor (Homo sapiens) (UniProt P10275). In words: qHTS assay to identify small molecule agonists of the androgen receptor (AR) signaling pathway in the presence of an antagonist (AID 1259381; calls by dose curve; further: nearly all actives have a fitted effect of over 15% in size). The essentials:
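Using human MDA-kb2 cells with an MMTV promoter–luciferase construct (AR and GR response elements), agonist activity is scored under 3.0uM nilutamide (final) co-treatment; 16hr incubation, 37C, luminescence readout via ONE-Glo.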

Assay [5] is described as follows: qHTS assay to identify small molecule agonists of the estrogen receptor alpha (ER-alpha) signaling pathway in the presence of an antagonist - cell viability counter screen (AID 1259386).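 Further: cells exposed to compounds for 22 h at 37 °C before the viability read; nearly all actives have a fitted effect of over 30% in size.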 Further: potency means the concentration at half of the fitted maximal effect. The essentials: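 ICI-182,780 at 10.0nM final accompanies the compound titration (15 concentrations, 22hr, 37C) on VM7Luc4E2 cells. The CellTiter-Fluor fluorescence readout runs in the same wells as the luciferase assay.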

Assay [6] addresses Progesterone receptor (Homo sapiens) (UniProt P06401). Briefly: qHTS assay to identify small molecule agonists of the progesterone receptor (PR) signaling pathway (AID 1346784; calls by dose curve; further: nearly all actives have a fitted effect of over 30% in size). The essentials:
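The screen uses PR-UAS-bla HEK 293T cells in charcoal-stripped serum (2%). Compounds are applied for 16 hr at 37C after a 6 hr pre-incubation, and reporter activity is detected with a FRET beta-lactamase substrate after 2 hr at room temperature.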

Assay [7] has the same target. In words: qHTS assay to identify small molecule antagonists of the progesterone receptor (PR) signaling pathway (AID 1346795; active means well fitted inhibition curve with a large enough effect in the signal ratio in the repeat runs, not every such curve was filed as active; the % refers to the signal ratio). The essentials:
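After 6 hr plating at 37C in 2% stripped-serum medium, PR-UAS-bla HEK293T cells got compounds, then 1 nM R5020. Sixteen hours later, LiveBLAzer substrate was applied for 2 hr at room temperature and fluorescence was recorded.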

A short description of assay [8]: qHTS assay to identify small molecule agonists of the progesterone receptor (PR) signaling pathway - cell viability counter screen (AID 1346799; calls by dose curve; further: nearly all actives have a fitted effect of over 45% in size; further: potency means the concentration at half of the fitted maximal effect). The essentials:
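Viability was scored by ATP luminescence (CellTiter-Glo, 30 min, room temperature) in the same wells used for the reporter readout, after 16 hr compound exposure of PR-UAS-bla HEK293T cells.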

Assay [9] is described as follows: qHTS assay to identify small molecule antagonists of the TGF-beta/Smad signaling pathway - cell viability counter screen (AID 1346824). Further: nearly all actives have a fitted effect of over 50% in size. The essentials: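 SBE-bla HEK 293T cells, incubated overnight, then compound plus 0.25 ng/mL TGF-beta1 (stock added) for 5 hr at 37 C. Viability was read in the same wells by CellTiter-Glo luminescence after 30 min at room temperature.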

A short description of assay [10]: qHTS assay to identify small molecule agonists of the TGF-beta/Smad signaling pathway - cell viability counter screen (AID 1346829). Further: top concentration of the series differs between compounds; nearly all actives have a fitted effect of over 45% in size. The essentials: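 After overnight seating at 37 C and 5% CO2, reporter cells got compounds for 5 hr and FRET substrate for 2 hr; cell viability then came from CellTiter-Glo luminescence.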
A short description of assay [11]: qHTS assay to identify small molecule agonists of the TGF-beta/Smad signaling pathway (AID 1346859; active means well fitted activation curve with a large enough effect in the signal ratio in the repeat runs, not every such curve was filed as active; the % refers to the signal ratio; further: series mostly up to about 77 µM). The essentials:
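Dual-wavelength fluorescence (460/530 nm emission) quantified beta-lactamase expression under the Smad binding element in HEK 293T cells following 5 hr compound treatment at 37 C.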

For assay [12], the target named is Thyrotropin-releasing hormone receptor (Homo sapiens) (UniProt P34981). In words: qHTS assay to identify small molecule antagonists of the thyrotropin-releasing hormone receptor (TRHR) signaling pathway (AID 1346877; active means well fitted inhibition curve with a large enough effect in the repeat runs, not every such curve was filed as active; further: series mostly up to about 51 µM). The essentials: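 Screening used HEK293 cells engineered with TRHR, with a brief 5 min room-temperature compound exposure preceding addition of TRH to 1 nM. The read-out was kinetic calcium-dye fluorescence, concentration-response from 15 doses in triplicate.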
Sequence of Thyrotropin-releasing hormone receptor (Homo sapiens) (P34981 whole entry, looked up): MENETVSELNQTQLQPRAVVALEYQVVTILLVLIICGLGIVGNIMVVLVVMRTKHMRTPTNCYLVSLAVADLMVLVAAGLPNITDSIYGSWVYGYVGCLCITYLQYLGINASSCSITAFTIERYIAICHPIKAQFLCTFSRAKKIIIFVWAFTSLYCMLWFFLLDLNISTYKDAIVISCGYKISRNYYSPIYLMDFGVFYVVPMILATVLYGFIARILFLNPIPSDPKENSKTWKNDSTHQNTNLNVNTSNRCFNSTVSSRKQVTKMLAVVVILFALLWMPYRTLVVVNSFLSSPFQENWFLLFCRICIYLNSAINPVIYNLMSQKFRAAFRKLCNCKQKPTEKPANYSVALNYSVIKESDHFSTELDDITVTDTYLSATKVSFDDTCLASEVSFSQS

The target is the same in assay [13]. Briefly: qHTS assay to identify small molecule agonists of the thyrotropin-releasing hormone receptor (TRHR) signaling pathway (AID 1346891; calls by dose curve;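 further: HEK293 cells expressing TRHR with calcium dye readout; series mostly up to about 58 µM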). The essentials:
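Kinetic fluorescence (3 min, 1 s intervals) reported intracellular calcium after compound transfer onto TRHR-Hek293 cells pre-loaded with dye for 2 h at 37 °C.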

The target in assay [14] is Estrogen receptor beta (Homo sapiens) (UniProt Q92731). Briefly: qHTS assay to identify small molecule agonists of the estrogen receptor beta (ER-beta) signaling pathway (AID 1259377; active means well fitted activation curve with a large enough effect in the signal ratio in the repeat runs, not every such curve was filed as active; the % refers to the signal ratio). The essentials: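 Measured by fluorescence intensity from a B/G FRET beta-lactamase substrate (2 h, room temperature) in ER-beta-UAS-bla HEK293T cells treated with DMSO-dissolved compounds for 16 hr at 37C and 5% CO2.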

Assay [15] has as its target Estrogen receptor (Homo sapiens) (UniProt P03372). Briefly: qHTS assay to identify small molecule agonists of the estrogen receptor alpha (ER-alpha) signaling pathway in the presence of an antagonist (AID 1259383; calls by dose curve; further: top concentration of the series differs between compounds; nearly all actives have a fitted effect of over 15% in size). The essentials: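 Using VM7Luc4E2 cells seeded 24hr before treatment, antagonist ICI-182,780 (10.0nM final) was added, followed by compounds at 15 concentrations. Plates incubated 22hr; ONE-Glo luminescence quantified reporter activity.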

Assay [16] concerns the target Thyrotropin receptor (Homo sapiens) (UniProt P16473). Briefly: qHTS assay to identify small molecule antagonists of the thyroid stimulating hormone receptor (TSHR) signaling pathway (AID 1259385; calls by dose curve; further: nearly all actives have a fitted effect of over 20% in size). The essentials:
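TSHR-HEK293 cells (800/well) plated 18 h, then compounds with Ro20-1724 and TSH at 1.5 ng/mL final, 30 min at room temperature. cAMP quantified by HTRF (cAMP-d2/anti-cAMP-cryptate, 1 h); 15 concentrations in triplicate.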

A short description of assay [17]: qHTS assay to identify small molecule antagonists of the estrogen receptor beta (ER-beta) signaling pathway - cell viability counter screen (AID 1259382). Further: series mostly up to about 92 µM; nearly all actives have a fitted effect of over 55% in size. The essentials:
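Agonist-stimulated (1nM E2) ER-beta-UAS-bla HEK293T cells are incubated with library compounds for 16 hr at 37C. Cell viability is then assessed in the reporter-assay wells by adding CellTiter-Glo and reading luminescence after 30 min.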

Assay [18] in a line: qHTS assay to identify small molecule agonists or antagonists of the thyroid stimulating hormone receptor (TSHR) signaling pathway - wild type cell line counter screen (AID 1259384; calls by dose curve). The essentials: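 Wild-type Hek293 cells, 800/well, 18 h at 37C, then compound with Ro20-1724 for 30 min RT. cAMP by HTRF (cAMP-d2/anti-cAMP cryptate), 1 h RT, fluorescence read. 15 concentrations, triplicates.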

Assay [19] is described as follows: qHTS assay to identify small molecule antagonists of the progesterone receptor (PR) signaling pathway - cell viability counter screen (AID 1346798). Further: nearly all actives have a fitted effect of over 50% in size. Further: potency means the concentration at half of the fitted maximal effect. The essentials: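 Viability was determined by ATP-based luminescence (CellTiter-Glo) in PR-UAS-bla HEK293T cells cultured in 2% charcoal-stripped serum and incubated 16 hr with compounds under R5020 stimulation.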

Ten compounds from PubChem BioAssay (Tox21) can be followed below.

Values without a mark were called inactive. Results filed as inconclusive are left out. Calls of active or inactive are those of the source. Unless noted, the call rests on the fitted dose curve; in most records, active means well fitted curve in the direction sought with a large enough effect in the repeat runs; inconclusive means weak or mixed curves; inactive means no such curve, though single readings can be large; an effect the other way counts as inactive or inconclusive.

Sequence of Progesterone receptor (Homo sapiens) (P06401 whole entry, looked up): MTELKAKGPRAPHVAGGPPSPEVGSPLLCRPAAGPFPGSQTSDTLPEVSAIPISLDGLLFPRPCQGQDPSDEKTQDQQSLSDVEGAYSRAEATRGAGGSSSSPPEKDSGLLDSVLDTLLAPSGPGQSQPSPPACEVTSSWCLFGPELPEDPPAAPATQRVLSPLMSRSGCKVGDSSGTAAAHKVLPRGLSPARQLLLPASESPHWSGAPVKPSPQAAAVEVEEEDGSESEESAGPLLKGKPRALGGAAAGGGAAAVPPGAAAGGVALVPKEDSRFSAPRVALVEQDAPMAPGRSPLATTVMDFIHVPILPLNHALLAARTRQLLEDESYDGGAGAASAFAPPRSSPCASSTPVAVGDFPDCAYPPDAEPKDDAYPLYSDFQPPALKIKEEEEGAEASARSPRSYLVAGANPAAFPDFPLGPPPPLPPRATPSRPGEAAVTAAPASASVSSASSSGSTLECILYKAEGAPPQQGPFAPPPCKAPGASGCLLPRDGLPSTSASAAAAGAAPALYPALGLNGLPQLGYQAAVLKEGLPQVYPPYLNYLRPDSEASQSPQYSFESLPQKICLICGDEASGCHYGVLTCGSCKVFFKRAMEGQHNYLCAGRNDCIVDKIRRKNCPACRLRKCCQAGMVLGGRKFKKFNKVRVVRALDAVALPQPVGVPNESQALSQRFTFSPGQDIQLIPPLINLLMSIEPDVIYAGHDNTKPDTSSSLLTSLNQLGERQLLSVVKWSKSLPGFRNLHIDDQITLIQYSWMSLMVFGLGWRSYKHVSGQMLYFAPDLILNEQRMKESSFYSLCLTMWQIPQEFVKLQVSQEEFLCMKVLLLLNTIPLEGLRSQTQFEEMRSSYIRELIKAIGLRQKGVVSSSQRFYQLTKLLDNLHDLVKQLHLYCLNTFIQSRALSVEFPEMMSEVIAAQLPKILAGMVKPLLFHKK
Sequence of Estrogen receptor (Homo sapiens) (P03372 whole entry, looked up): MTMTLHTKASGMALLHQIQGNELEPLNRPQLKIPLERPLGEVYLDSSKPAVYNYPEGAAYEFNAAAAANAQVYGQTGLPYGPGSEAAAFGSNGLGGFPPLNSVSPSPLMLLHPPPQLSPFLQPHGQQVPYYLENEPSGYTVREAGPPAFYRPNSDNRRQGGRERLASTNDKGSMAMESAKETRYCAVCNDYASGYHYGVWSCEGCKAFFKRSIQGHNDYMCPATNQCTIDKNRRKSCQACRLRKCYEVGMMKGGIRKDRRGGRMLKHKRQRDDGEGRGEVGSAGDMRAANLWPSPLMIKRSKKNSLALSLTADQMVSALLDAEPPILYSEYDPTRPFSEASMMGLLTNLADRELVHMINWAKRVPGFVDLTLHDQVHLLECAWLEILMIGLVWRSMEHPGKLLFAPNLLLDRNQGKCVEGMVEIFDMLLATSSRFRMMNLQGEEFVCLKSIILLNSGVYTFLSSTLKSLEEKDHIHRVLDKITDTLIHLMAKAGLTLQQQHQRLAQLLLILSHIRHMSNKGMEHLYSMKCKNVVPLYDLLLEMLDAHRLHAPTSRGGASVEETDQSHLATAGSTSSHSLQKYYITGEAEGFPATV
Sequence of Androgen receptor (Homo sapiens) (P10275 whole entry, looked up): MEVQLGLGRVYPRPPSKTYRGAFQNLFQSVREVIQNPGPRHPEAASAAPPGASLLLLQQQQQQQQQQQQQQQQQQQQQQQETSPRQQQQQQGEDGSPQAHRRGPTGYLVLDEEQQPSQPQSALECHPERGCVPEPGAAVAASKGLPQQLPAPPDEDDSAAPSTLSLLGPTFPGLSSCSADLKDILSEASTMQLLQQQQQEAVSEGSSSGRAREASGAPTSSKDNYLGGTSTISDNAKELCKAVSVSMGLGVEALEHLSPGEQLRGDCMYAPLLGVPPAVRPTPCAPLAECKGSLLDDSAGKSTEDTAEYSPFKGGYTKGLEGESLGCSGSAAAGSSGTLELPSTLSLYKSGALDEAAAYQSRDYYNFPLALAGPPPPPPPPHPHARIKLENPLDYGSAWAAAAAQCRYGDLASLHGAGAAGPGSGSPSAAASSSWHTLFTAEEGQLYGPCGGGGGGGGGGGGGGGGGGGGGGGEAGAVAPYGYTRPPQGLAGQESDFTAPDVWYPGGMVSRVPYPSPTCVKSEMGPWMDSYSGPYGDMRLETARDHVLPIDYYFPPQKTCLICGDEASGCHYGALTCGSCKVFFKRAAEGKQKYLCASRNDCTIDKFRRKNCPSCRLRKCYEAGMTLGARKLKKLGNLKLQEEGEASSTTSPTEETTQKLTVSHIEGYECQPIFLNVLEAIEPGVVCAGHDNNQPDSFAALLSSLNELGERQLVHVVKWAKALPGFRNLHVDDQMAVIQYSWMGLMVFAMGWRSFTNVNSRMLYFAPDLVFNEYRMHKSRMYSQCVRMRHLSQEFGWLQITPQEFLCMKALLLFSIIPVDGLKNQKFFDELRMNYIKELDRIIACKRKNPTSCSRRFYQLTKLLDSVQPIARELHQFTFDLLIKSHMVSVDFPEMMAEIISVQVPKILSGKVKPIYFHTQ
Sequence of Thyrotropin receptor (Homo sapiens) (P16473 whole entry, looked up): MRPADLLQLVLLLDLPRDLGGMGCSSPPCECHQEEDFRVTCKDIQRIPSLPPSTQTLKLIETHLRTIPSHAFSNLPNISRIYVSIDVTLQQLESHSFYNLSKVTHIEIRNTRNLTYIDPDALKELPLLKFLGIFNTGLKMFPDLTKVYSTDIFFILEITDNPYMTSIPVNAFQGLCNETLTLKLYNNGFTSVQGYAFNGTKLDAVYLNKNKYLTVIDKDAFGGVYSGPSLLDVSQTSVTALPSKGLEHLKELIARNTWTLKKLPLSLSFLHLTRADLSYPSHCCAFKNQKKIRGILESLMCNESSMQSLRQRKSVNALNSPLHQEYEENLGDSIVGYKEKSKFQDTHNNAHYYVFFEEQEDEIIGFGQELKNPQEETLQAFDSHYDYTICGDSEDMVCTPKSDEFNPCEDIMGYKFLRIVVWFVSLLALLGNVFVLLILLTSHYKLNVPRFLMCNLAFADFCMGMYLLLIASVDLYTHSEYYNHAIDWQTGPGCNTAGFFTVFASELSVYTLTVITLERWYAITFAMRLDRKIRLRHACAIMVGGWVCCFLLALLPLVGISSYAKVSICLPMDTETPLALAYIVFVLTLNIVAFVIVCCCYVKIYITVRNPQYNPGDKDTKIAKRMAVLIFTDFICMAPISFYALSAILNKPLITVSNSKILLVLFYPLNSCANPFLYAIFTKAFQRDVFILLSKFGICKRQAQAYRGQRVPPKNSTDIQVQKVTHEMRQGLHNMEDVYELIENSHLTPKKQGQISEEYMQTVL

With `Nc1ccc(N)c2c1C(=O)c1ccccc1C2=O`, the Potency entry in assay [1], in [4], in assay [6], in [7], in assay [8] and in assay [9] was “inactive” each time. Also, the Potency result in [11] and in [13] was “inactive” throughout. Also, the results for the Potency in assay [2], in assay [3] and in assay [5] were 21.7 µM (active), 7.7 µM (active) and 9.69 µM (active), respectively. In addition, the call in assay [10] and in assay [12] was inactive.

In the case of `OCCN1CCN(CCCN2c3ccccc3C=Cc3ccccc32)CC1`, the Potency result in assay [14], in assay [2], in assay [15], in [16], in assay [9] and in [11] was “inactive” throughout. The Potency in assay [3] was 5.31 µM (active). Also, the outcome in assay [10] was inactive.

Take `CCOC(=O)COC(=O)c1cc(Oc2ccc(C(F)(F)F)cc2Cl)ccc1[N+](=O)[O-]`: the Potency entry in [2], in assay [3], in assay [4], in [17], in assay [18] and in assay [16] was “inactive” each time. The Potency result in assay [5], in assay [19] and in assay [9] was “inactive” each time. Further, the result in assay [10] was inactive.

In the case of `COc1cc2nc(Cl)nc(N)c2cc1OC`, the Potency result in [2], in [3], in assay [4], in assay [17], in [15] and in assay [5] was “inactive” throughout. Further, the Potency entry in assay [6], in assay [19], in assay [11] and in [13] was “inactive” each time. The compound was classed as inactive in assay [10] and in [12].

For `CN1C[C@H]2c3ccccc3Oc3ccc(Cl)cc3[C@@H]2C1`, the Potency result in assay [1], in assay [2], in assay [17], in assay [15], in [18] and in [16] was “inactive” in each case. Moreover, the Potency result in [19], in assay [9], in assay [11] and in assay [13] was “inactive” each time. The compound was called inactive in [10] and in assay [12].

With `C=C(C)C(=O)OCCOCC`, the Potency result in assay [14], in [2], in assay [17], in [15], in [18] and in [16] was “inactive” in each case. For the same compound, the Potency result in [6], in assay [7], in [8], in assay [9], in assay [11] and in [13] was “inactive” each time. Moreover, the result in assay [10] and in assay [12] was inactive.

`CCC(CC)Nc1ccc(C)c(C)c1`: the Potency entry in [14], in [2], in assay [3], in assay [15], in [5] and in assay [6] was “inactive” throughout. Besides, the Potency entry in assay [7], in assay [19], in [9], in [11] and in assay [13] was “inactive” each time. In addition, the result in assay [10] and in assay [12] was inactive.

Regarding `Clc1ccc(Cn2c(CN3CCCC3)nc3ccccc32)cc1`, the Potency result in assay [14], in assay [2], in assay [18], in [5], in assay [9] and in assay [11] was “inactive” each time. For the same compound, the Potency entry in [13] is “inactive”. Moreover, the Potency was 6.68 µM (active) in assay [19] and 7.5 µM (active) in assay [8]. Also, the compound was classed as inactive in [10] and in assay [12].

In the case of `C[C@@H](c1ncncc1F)C(O)(Cn1cncn1)c1ccc(F)cc1F` (stereo not given in full), the Potency entry in assay [2], in assay [3], in assay [4], in [17], in [15] and in assay [18] was “inactive” throughout. Besides, the Potency entry in [16], in assay [5], in [6], in assay [7], in [19] and in assay [9] was “inactive” each time. Further, the Potency entry in [11] and in assay [13] was “inactive” throughout. Besides, the call in [10] and in [12] was inactive.

Consider `CN(C)CCOC(c1ccccc1)c1ccc(Br)cc1` (stereo not given), for which the Potency result in [2], in [4], in assay [15], in assay [18], in [16] and in [6] was “inactive” throughout. For the same compound, in [13], the Potency result is “inactive”. The Potency in assay [3] was 23.7 µM (active); in assay [19], 13.3 µM (active). For the same compound, the outcome in assay [10] and in [12] was inactive.
